Results on 28 sequences are retold here after the supplement of paper PMC12645437, “Orthogonal IMiD-Degron Pairs Induce Selective Protein Degradation in Cells” (ACS Chemical Biology, 2025).

Over roughly 8,300 sequences, “log2 fold change of degron read counts, EGFP-low vs EGFP+ sorted cells (limma voom), compound-induced degradation” has its median near -1.1; the highest 2% begin near 3.2. The full list was thinned out, with the highest values kept by preference.

This test deals with T1, CRBN, Q96SW2.
T1 chain: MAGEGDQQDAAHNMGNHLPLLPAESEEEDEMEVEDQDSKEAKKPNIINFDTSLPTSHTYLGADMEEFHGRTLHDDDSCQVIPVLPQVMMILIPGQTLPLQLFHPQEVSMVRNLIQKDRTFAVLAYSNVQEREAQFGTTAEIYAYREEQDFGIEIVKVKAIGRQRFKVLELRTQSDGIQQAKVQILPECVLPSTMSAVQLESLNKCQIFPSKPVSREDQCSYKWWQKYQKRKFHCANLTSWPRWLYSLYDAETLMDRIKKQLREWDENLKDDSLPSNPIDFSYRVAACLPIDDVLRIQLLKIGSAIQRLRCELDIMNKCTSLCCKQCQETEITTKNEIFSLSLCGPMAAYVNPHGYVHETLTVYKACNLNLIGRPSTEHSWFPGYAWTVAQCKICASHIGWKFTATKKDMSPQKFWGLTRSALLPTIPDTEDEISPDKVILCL
The test is described as follows: log2 fold change of degron read counts, EGFP-low vs EGFP+ sorted cells (limma voom), compound-induced degradation; higher = more compound-induced degradation of the degron-EGFP fusion; degrons are variants of IKZF1/3 zinc finger 2; compound dose not given here. Conditions: Jurkat, 18 h.

[1] abbreviates: compound: compound 19 (5-tert-butyl-thalidomide).
Setting [2] is: compound: compound 22 (5-morpholino-thalidomide).
Where [3] appears, read: compound: compound 33 (diphenyl IMiD analogue).
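Note: pooled lentiviral library of zinc finger degron-EGFP fusions in mCherry-positive Jurkat cells, FACS-sorted after compound exposure, with degron abundance counted by next-generation sequencing.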

Turning to LDCNQCGFQCTQKGNLLRHIKL [46L_47D_49N_50Q_52G_53F_54Q_55C_67L_, Q9UKT9], the “log2 fold change of degron read counts” value is -2.46 under setting [1], -2.61 under setting [2], -2.96 under setting [3] and -1.93 (compound: thalidomide).
Take FICPVCGATFTQKGNLLRHIKL [46F_47I_49P_50V_52G_53A_54T_55F_67L_, Q9UKT9]: the “log2 fold change of degron read counts” value under setting [1] was -1.38, the “log2 fold change of degron read counts” value under setting [2] stood at 1.38, the “log2 fold change of degron read counts” value under setting [3] was found to be 1.48 and the “log2 fold change of degron read counts” value (compound: thalidomide) was found to be 1.83.
As for FKCEICGHHFTQKGNLLRHIKL [46F_47K_49E_50I_52G_53H_54H_55F_67L_, Q9UKT9], the “log2 fold change of degron read counts” value is -3.82 under setting [1], -3.97 under setting [2], -3.56 under setting [3] and -3.72 (compound: thalidomide).
For FNCNQCGRPFTQKGNLLRHIKL [46F_47N_49N_50Q_52G_53R_54P_55F_67L_, Q9UKT9], in that order: -1.93, -2, -2.66 and -2.05.
Take FVCPQCGAMFTQKGNLLRHIKL [46F_47V_49P_50Q_52G_53A_54M_55F_67L_, Q9UKT9]: the “log2 fold change of degron read counts” value reads like this: under setting [1], -2.14; under setting [2], -0.591; under setting [3], 0.3; (compound: thalidomide) -0.862.
For FECPQCGAFFTQKGNLLRHIKL [46F_47E_49P_50Q_52G_53A_54F_55F_67L_, Q9UKT9], the “log2 fold change of degron read counts” value is -2.8 under setting [1], -3.69 under setting [2], -1.82 under setting [3] and -1.91 (compound: thalidomide).
FECDQCGAAFTQKGNLLRHIKL [46F_47E_49D_50Q_52G_53A_54A_55F_67L_, Q9UKT9]: the “log2 fold change of degron read counts” value is, setting by setting: under setting [1], -1.3; under setting [2], -3.38; under setting [3], -1.76; (compound: thalidomide) -1.6.
For FTCEQCGACFTQKGNLLRHIKL [46F_47T_49E_50Q_52G_53A_54C_55F_67L_, Q9UKT9], in that order: -1.75, -1.02, 0.816 and 0.182.
For the sequence FWCPQCGAVFTQKGNLLRHIKL [46F_47W_49P_50Q_52G_53A_54V_55F_67L_, Q9UKT9], the “log2 fold change of degron read counts” value was -0.18 under setting [1], 1.02 under setting [2], 0.693 under setting [3] and -0.596 (compound: thalidomide).
With FYCEICGAMFTQKGNLLRHIKL [46F_47Y_49E_50I_52G_53A_54M_55F_67L_, Q9UKT9], the “log2 fold change of degron read counts” value runs as follows: under setting [1], 3.62; under setting [2], 3.42; under setting [3], 2.55; (compound: thalidomide) 0.91.
Consider FICEICGAMFTQKGNLLRHIKL [46F_47I_49E_50I_52G_53A_54M_55F_67L_, Q9UKT9], for which the “log2 fold change of degron read counts” value by setting is: under setting [1], -0.357; under setting [2], 1.35; under setting [3], 2.3; (compound: thalidomide) 2.13.
In the case of FTCEICGAMFTQKGNLLRHIKL [46F_47T_49E_50I_52G_53A_54M_55F_67L_, Q9UKT9], the “log2 fold change of degron read counts” value runs as follows: under setting [1], 0.136; under setting [2], 0.966; under setting [3], 1.62; (compound: thalidomide) 1.82.
Consider FACPQCGAAFTQKGNLLRHIKL [46F_47A_49P_50Q_52G_53A_54A_55F_67L_, Q9UKT9], for which the “log2 fold change of degron read counts” value is 1.65 under setting [1], -0.791 under setting [2], 0.0272 under setting [3] and -1.04 (compound: thalidomide).
Turning to FDCEVCGAGFTQKGNLLRHIKL [46F_47D_49E_50V_52G_53A_54G_55F_67L_, Q9UKT9], the “log2 fold change of degron read counts” value is, setting by setting: under setting [1], 1.18; under setting [2], -1.45; under setting [3], -1.35; (compound: thalidomide) -0.721.
In the case of FYCEVCGAGFTQKGNLLRHIKL [46F_47Y_49E_50V_52G_53A_54G_55F_67L_, Q9UKT9], the “log2 fold change of degron read counts” value reads like this: under setting [1], 3.31; under setting [2], 3.22; under setting [3], 2.6; (compound: thalidomide) 0.445.
On to FCCEVCGAGFTQKGNLLRHIKL [46F_47C_49E_50V_52G_53A_54G_55F_67L_, Q9UKT9], for which the “log2 fold change of degron read counts” value reads like this: under setting [1], 3.35; under setting [2], 1.74; under setting [3], 1.47; (compound: thalidomide) 1.17.
In the case of FRCEVCGAGFTQKGNLLRHIKL [46F_47R_49E_50V_52G_53A_54G_55F_67L_, Q9UKT9], the “log2 fold change of degron read counts” value stood at 2.66 under setting [1], 2.02 under setting [2], 2.33 under setting [3] and 1.57 (compound: thalidomide).
Take FICEVCGAGFTQKGNLLRHIKL [46F_47I_49E_50V_52G_53A_54G_55F_67L_, Q9UKT9]: the “log2 fold change of degron read counts” value reads like this: under setting [1], -0.137; under setting [2], 2.66; under setting [3], 2.12; (compound: thalidomide) 2.56.
For the sequence FACEVCGAGFTQKGNLLRHIKL [46F_47A_49E_50V_52G_53A_54G_55F_67L_, Q9UKT9], the “log2 fold change of degron read counts” value was 3.4 under setting [1], 1.13 under setting [2], -0.271 under setting [3] and 0.383 (compound: thalidomide).
In the case of FHCEVCGAGFTQKGNLLRHIKL [46F_47H_49E_50V_52G_53A_54G_55F_67L_, Q9UKT9], the “log2 fold change of degron read counts” value was 3.18 under setting [1], 1.07 under setting [2], 2.01 under setting [3] and -0.276 (compound: thalidomide).
With FQCEVCGAGFTQKGNLLRHIKL [46F_47Q_49E_50V_52G_53A_54G_55F_67L_, Q9UKT9], the “log2 fold change of degron read counts” value by setting is: under setting [1], 2.45; under setting [2], 1.65; under setting [3], 1.38; (compound: thalidomide) 3.21.
For the sequence FLCEVCGAGFTQKGNLLRHIKL [46F_47L_49E_50V_52G_53A_54G_55F_67L_, Q9UKT9], the “log2 fold change of degron read counts” value is, setting by setting: under setting [1], 2.28; under setting [2], -0.0355; under setting [3], 1.42; (compound: thalidomide) 1.08.
For the sequence FECEVCGAGFTQKGNLLRHIKL [46F_47E_49E_50V_52G_53A_54G_55F_67L_, Q9UKT9], the “log2 fold change of degron read counts” value was 1.72 under setting [1], -1.52 under setting [2], 0.852 under setting [3] and 1.21 (compound: thalidomide).
As for FGCEVCGAGFTQKGNLLRHIKL [46F_47G_49E_50V_52G_53A_54G_55F_67L_, Q9UKT9], the “log2 fold change of degron read counts” value is 1.93 under setting [1], -0.105 under setting [2], 0.538 under setting [3] and -0.636 (compound: thalidomide).
FFCEVCGAGFTQKGNLLRHIKL [46F_47F_49E_50V_52G_53A_54G_55F_67L_, Q9UKT9]: the “log2 fold change of degron read counts” value turned out to be 3.65 under setting [1], 2.72 under setting [2], 1.51 under setting [3] and 0.512 (compound: thalidomide).
Regarding FGCPQCGALFTQKGNLLRHIKL [46F_47G_49P_50Q_52G_53A_54L_55F_67L_, Q9UKT9], the “log2 fold change of degron read counts” value was 0.741 under setting [1], -1.93 under setting [2], 1.28 under setting [3] and -2.08 (compound: thalidomide).
Turning to FSCDICGAKFTQKGNLLRHIKL [46F_47S_49D_50I_52G_53A_54K_55F_67L_, Q9UKT9], the “log2 fold change of degron read counts” value runs as follows: under setting [1], 1.91; under setting [2], 1.04; under setting [3], -1.63; (compound: thalidomide) 0.394.
Regarding FRCPVCGAVFTQKGNLLRHIKL [46F_47R_49P_50V_52G_53A_54V_55F_67L_, Q9UKT9], the “log2 fold change of degron read counts” value under setting [1] is -1.2, the “log2 fold change of degron read counts” value under setting [2] was -0.699, the “log2 fold change of degron read counts” value under setting [3] amounted to 1.54 and the “log2 fold change of degron read counts” value (compound: thalidomide) was 1.18.
